# According to PubChem BioAssay (EPA / NIEHS):
# Values joined by “and” are separate entries in the source; they are usually repeats but may differ in a detail not shown here. Equal values may be shown once. Inconclusive results are not listed. Where a structure was tested more than once in an assay, its records may differ in their call. Active and inactive are the calls of the source. The calls were made as follows: active = hit-call score of the fitted dose curve at least 0.9, where 1 is the maximum; inconclusive = response in the unintended direction; inactive = score below 0.9.
# Key:
# [1] = TOX21_p53_BLA_p5_viability: Viability Assessment in the Tox21 HCT-116 p53 Agonism Beta-lactamase Assay, Phase 5 (AID 2283600)
# How it was run: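 Decreased CellTiter-Glo luminescence denotes lost viability. Exposure: 16 h at 37C, 5% CO2, with compounds from DMSO stocks diluted 217-fold in wells of 4000 cells.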
# [2] = biological target: Cellular tumor antigen p53 (Homo sapiens) (UniProt P04637); assay: TOX21_p53_BLA_p4_ratio: Tox21 HCT-116 p53 Agonism Beta-lactamase Assay, Ratio, Phase 4 (AID 2283601)
# How it was run: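 HCT116 cells carrying an inducible beta-lactamase reporter were plated at 4000 cells/well, rested 5 h, then exposed to compounds in DMSO (217-fold dilution) for 16 h at 37C. CCF4-AM substrate was loaded 2 h at room temperature; 460/530 nm emission ratio scored gain-of-signal versus DMSO.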
# [3] = Tanguay_ZF_120hpf_MORT_legacy: (Legacy) Oregon State University Tanguay Lab 120 Hour Post-fertilization zebrafish Assay for Mortality (AID 2283633)
# How it was run: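 Dechorionated Tropical 5D wild-type zebrafish embryos, one per well from 6 hpf, static exposure in 0.64% DMSO at 28C until 120 hpf. Mortality scored as binary by brightfield microscopy at 24 and 120 hpf.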
# [4] = Tanguay_ZF_120hpf_YSE_legacy: (Legacy) Oregon State University Tanguay Lab 120 Hour Post-fertilization zebrafish Assay for Yolk Sac Edema (AID 2283634)
# How it was run: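 Dechorionated Tropical 5D wild-type zebrafish embryos were exposed statically, one per well, from 6 to 120 hpf at 28C in 0.64% DMSO. Yolk sac edema was scored present/absent by brightfield at 120 hpf, and dead embryos were excluded.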
# [5] = Tanguay_ZF_120hpf_EYE_legacy: (Legacy) Oregon State University Tanguay Lab 120 Hour Post-fertilization zebrafish Assay for Eye Malformation (AID 2283636);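 also: binary presence or absence of eye malformation scored by brightfield in 120 hpf larvae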
# How it was run: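 Static waterborne exposure of dechorionated zebrafish embryos (strain Tropical 5D), 6 to 120 hpf, sealed plates at 28C, 0.64% DMSO vehicle. Eye malformation is scored as a binary endpoint, with gain of signal analysed relative to DMSO.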
# [6] = Tanguay_ZF_120hpf_SNOU_legacy: (Legacy) Oregon State University Tanguay Lab 120 Hour Post-fertilization zebrafish Assay for Snout Malformation (AID 2283637)
# How it was run: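 Dechorionated zebrafish, individually housed from 6 hpf in covered, sealed wells at 28C with 0.64% DMSO vehicle, were examined at 120 hpf for snout malformation. Responses were binary and analysed positive-direction relative to DMSO.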
# [7] = Tanguay_ZF_120hpf_JAW_legacy: (Legacy) Oregon State University Tanguay Lab 120 Hour Post-fertilization zebrafish Assay for Jaw Malformation (AID 2283638)
# How it was run: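 Dechorionated Tropical 5D wild-type zebrafish embryos, one per well, exposed statically from 6 hpf to 120 hpf at 28C in 0.64% DMSO. Jaw malformation was scored by brightfield microscopy as present or absent. It was not scored in dead embryos.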
# [8] = Tanguay_ZF_120hpf_PE_legacy: (Legacy) Oregon State University Tanguay Lab 120 Hour Post-fertilization zebrafish Assay for Pericardial Edema (AID 2283640)
# How it was run: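 Tropical 5D wild-type zebrafish embryos were statically exposed until 120 hpf at 28C, with 0.64% DMSO final. Pericardial edema was scored by brightfield as present or absent; endpoints were not scored in dead embryos.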
# [9] = Tanguay_ZF_120hpf_BRAI_legacy: (Legacy) Oregon State University Tanguay Lab 120 Hour Post-fertilization zebrafish Assay for Brain Malformation (AID 2283641)
# How it was run: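 Tropical 5D wild-type zebrafish embryos exposed statically until 120 hpf at 28C, 0.64% DMSO final, sealed and dark. Brain malformation scored present/absent by brightfield at 120 hpf; dead embryos excluded. Trimethyltin chloride 5uM positive control.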
# [10] = Tanguay_ZF_120hpf_SOMI_legacy: (Legacy) Oregon State University Tanguay Lab 120 Hour Post-fertilization zebrafish Assay for Somite Malformation (AID 2283647)
# How it was run: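 Dechorionated Tropical 5D wild-type zebrafish embryos, one per well from 6 hpf, statically exposed at 28C to 120 hpf in 0.64% DMSO; somite malformation scored present/absent by brightfield; trimethyltin 5 uM positive control; dead embryos not scored.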
# [11] = Tanguay_ZF_120hpf_CFIN_legacy: (Legacy) Oregon State University Tanguay Lab 120 Hour Post-fertilization zebrafish Assay for Caudal Fin Malformation (AID 2283649)
# How it was run: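 Dechorionated Tropical 5D wild-type embryos, one per well from 6 hpf, static exposure to 120 hpf at 28C in 0.64% DMSO. Caudal fin malformation scored by brightfield as present/absent; not scored in dead embryos.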
# [12] = Tanguay_ZF_120hpf_PIG_legacy: (Legacy) Oregon State University Tanguay Lab 120 Hour Post-fertilization zebrafish Assay for Pigmentation Malformation (AID 2283650)
# How it was run: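 Endpoint is incidence of abnormal pigmentation at 120 hpf in dechorionated 5D zebrafish exposed singly from 6 hpf at 28C, DMSO vehicle at 0.64%. Embryos dying by 24 or 120 hpf are excluded from scoring.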
# [13] = Tanguay_ZF_120hpf_CIRC_legacy: (Legacy) Oregon State University Tanguay Lab 120 Hour Post-fertilization zebrafish Assay for Circulatory Malformation (AID 2283651)
# How it was run: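 Binary circulatory-malformation call at 120 hpf via brightfield imaging, relative to DMSO controls. Embryos (5D strain, chorion removed) received static, light-shielded exposure at 28C.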
# [14] = Tanguay_ZF_120hpf_SWIM_legacy: (Legacy) Oregon State University Tanguay Lab 120 Hour Post-fertilization zebrafish Assay for Swim Bladder Malformation (AID 2283654);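 also: swim bladder malformation in each larva scored yes or no under brightfield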
# How it was run: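 Static waterborne exposure of single dechorionated Tropical 5D zebrafish embryos, 6–120 hpf, 28C, 0.64% DMSO final. Read-out: swim bladder malformation, present/absent, relative to DMSO negative control; trimethyltin chloride 5uM served as positive control.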
# [15] = Tanguay_ZF_120hpf_TRUN_legacy: (Legacy) Oregon State University Tanguay Lab 120 Hour Post-fertilization zebrafish Assay for Truncated Body (AID 2283655)
# How it was run: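 Dechorionated Tropical 5D wild-type embryos placed singly from 6 hpf and statically exposed to 120 hpf at 28C, final DMSO 0.64%. Truncated body scored as present/absent by brightfield; not scored in dead embryos.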
# [16] = Tanguay_ZF_120hpf_NC_legacy: (Legacy) Oregon State University Tanguay Lab 120 Hour Post-fertilization zebrafish Assay for Notochord and Tail Malformation (AID 2283656)
# How it was run: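 Binary notochord-distortion calls, made by brightfield inspection, form the read-out; activity is fitted in the positive direction against DMSO. Exposure ran statically from 6 to 120 hpf at 28C with 0.64% DMSO.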
# [17] = CCTE_Simmons_CellTiterGLO_HEK293T: Viability Assessment in CCTE's Assays for Thyroperoxidase (TPO) Inhibition, Simmons Lab (AID 2283665);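 as to AC50: cells exposed to compound for 24 h before readout; actives reduce ATP signal below DMSO vehicle meaning cytotoxicity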
# How it was run: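 ATP depletion measured in HEK293T cells after 24 h dosing (8 concentrations, 5 nM–87.5 uM final; DMSO 0.5%) using CellTiter-Glo luminescence; curves fit for loss of signal against DMSO baseline.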
# [18] = Tanguay_ZF_120hpf_AXIS_legacy: (Legacy) Oregon State University Tanguay Lab 120 Hour Post-fertilization zebrafish Assay for Body Axis Malformation (AID 2283635)
# How it was run: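 Dechorionated wild-type Tropical 5D zebrafish embryos, one per well, statically exposed from 6 hpf to 120 hpf at 28C in 0.64% DMSO final. Body axis malformation scored present/absent by brightfield microscopy at 120 hpf; dead embryos excluded.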
# [19] = Tanguay_ZF_120hpf_PFIN_legacy: (Legacy) Oregon State University Tanguay Lab 120 Hour Post-fertilization zebrafish Assay for Pectoral Fin Malformation (AID 2283648);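 also: each larva judged yes or no for fin defect by brightfield with dead larvae skipped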
# How it was run: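 Scoring of pectoral fin malformation was binary, made at 120 hpf on larvae exposed statically from 6 hpf after enzymatic chorion removal. Activity was fitted upward relative to DMSO controls at 0.64% (vol/vol).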
# Cellular tumor antigen p53 (Homo sapiens), sequence (P04637 whole entry, looked up): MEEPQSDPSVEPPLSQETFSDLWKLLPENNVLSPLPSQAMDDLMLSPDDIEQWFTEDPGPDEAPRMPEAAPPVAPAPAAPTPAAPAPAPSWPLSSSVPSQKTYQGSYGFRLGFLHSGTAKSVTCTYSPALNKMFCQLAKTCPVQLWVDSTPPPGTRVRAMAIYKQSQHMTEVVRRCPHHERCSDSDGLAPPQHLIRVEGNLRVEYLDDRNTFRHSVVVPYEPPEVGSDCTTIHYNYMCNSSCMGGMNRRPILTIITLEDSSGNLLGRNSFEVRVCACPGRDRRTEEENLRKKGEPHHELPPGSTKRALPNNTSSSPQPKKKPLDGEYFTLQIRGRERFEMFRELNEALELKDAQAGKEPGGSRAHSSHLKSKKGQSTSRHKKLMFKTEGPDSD
structure (smiles),measurement,setting,value
C[C@]12CC[C@@H]3c4ccc(O)cc4CC[C@H]3[C@@H]1CC[C@@H]2O,outcome,[1],inactive
same,AC50,[2],31.4 µM (active) and 17.7 µM (active) and 15.6 µM (active)
same,outcome,[3],inactive
same,outcome,[4],inactive
same,outcome,[5],inactive
same,outcome,[6],inactive
same,outcome,[7],inactive
same,outcome,[8],inactive
same,outcome,[9],inactive
same,outcome,[10],inactive
same,outcome,[11],inactive
same,outcome,[12],inactive
same,outcome,[13],inactive
same,outcome,[14],inactive
same,outcome,[15],inactive
same,outcome,[16],inactive
same,outcome,[17],inactive
COc1ccccc1O,outcome,[1],inactive
same,outcome,[2],inactive
same,outcome,[17],inactive
[O-]/[N+](=N\O)c1ccccc1,outcome,[1],inactive
same,outcome,[2],inactive
same,outcome,[17],inactive
CC(=O)CCC=C(C)CCC=C(C)C,outcome,[1],inactive
same,outcome,[2],inactive
CCCC(O)C(CC)CO (centres undefined),outcome,[1],inactive
same,outcome,[2],inactive
CNC(=C[N+](=O)[O-])NCCSCc1ccc(CN(C)C)o1,outcome,[1],inactive
same,outcome,[2],inactive
O=C(c1ccc(OCCN2CCCCC2)cc1)c1c(-c2ccc(O)cc2)sc2cc(O)ccc12,AC50,[1],77.6 µM (active) and 87.9 µM (active) and 41.9 µM (active)
same,AC50,[2],69.6 µM (active) and 69.3 µM (active) and 36.5 µM (active)
same,outcome,[3],inactive
same,outcome,[4],inactive
same,outcome,[18],inactive
same,outcome,[5],inactive
same,outcome,[6],inactive
same,outcome,[8],inactive
same,outcome,[10],inactive
same,outcome,[19],inactive
same,outcome,[11],inactive
same,outcome,[13],inactive
same,outcome,[15],inactive
same,outcome,[16],inactive
same,AC50,[17],20 µM (active)
CN1CCc2cccc3c2[C@H]1Cc1ccc(O)c(O)c1-3,outcome,[1],inactive
same,AC50,[2],67.3 µM (active)
same,outcome,[2],inactive
same,AC50,[17],14.4 µM (active)
NC(=O)c1cccnc1,outcome,[1],inactive
same,outcome,[2],inactive
CC(=O)Nc1cc(S(=O)(=O)O)cc2cc(S(=O)(=O)O)c(N=Nc3ccccc3)c(O)c12,outcome,[1],inactive
same,outcome,[2],inactive
same,AC50,[17],17.3 µM (active)
CC(=O)OC/C=C(C)/C=C/C=C(C)/C=C/C1=C(C)CCCC1(C)C,outcome,[1],inactive
same,outcome,[2],inactive
same,outcome,[17],inactive
CCc1cccc(O)c1,outcome,[1],inactive
same,outcome,[2],inactive
same,outcome,[17],inactive
CCCCCCCCCCCCOCCOS(=O)(=O)O,outcome,[1],inactive
same,outcome,[2],inactive
same,AC50,[17],78.3 µM (active)
CCCCCC#CC(=O)OC,outcome,[2],inactive
C[Si]1(C)N[Si](C)(C)N[Si](C)(C)N1,outcome,[2],inactive
CCCCCCCCCCCCS,outcome,[1],inactive
same,outcome,[2],inactive
same,AC50,[17],83.5 µM (active)
C=CCOC(=O)/C=C\C(=O)OCC=C,outcome,[1],inactive
same,outcome,[2],inactive
Cc1cccc(O)c1,outcome,[1],inactive
same,outcome,[17],inactive
O=S1(=O)CC=CC1,outcome,[1],inactive
same,outcome,[2],inactive
CC(C)C(=O)OCC=Cc1ccccc1,outcome,[1],inactive
same,outcome,[2],inactive
CCC(C)(C)C1CCC(=O)CC1,outcome,[1],inactive
same,outcome,[2],inactive
same,outcome,[17],inactive
c1ccc2scnc2c1,outcome,[1],inactive
same,outcome,[2],inactive
same,outcome,[17],inactive
CCCCCCOc1ccc(O)cc1,outcome,[1],inactive
same,AC50,[2],72.5 µM (active)
same,AC50,[17],66.1 µM (active)
